Measured values taken from PubChem BioAssay (NCATS).
Inconclusive results are not listed. The source made the active and inactive calls. Unless noted, calls follow the shape of the dose curve; as a rule, active = well fitted curve in the direction sought with a large enough effect; inconclusive = small, poorly fitted or top-dose-only effect, or another doubt; inactive = no such curve, though single readings can be large; an effect the other way counts as inactive or inconclusive.

What was measured:
[1] = target: Cellular tumor antigen p53 (Homo sapiens) (UniProt P04637); assay: Primary qHTS for small molecule compounds that upregulate eGFP-tagged delta133p53alpha (in C-terminal) cells. (AID 2060324); also: potency is read from the fitted curve at half-maximal effect
How it was run: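 Concentration-response screen: compounds titrated onto pre-induced NCI-H358 D133p53a-eGFP cells, incubated one day, fixed with 3.5% PFA. Per-cell GFP peak intensity was gated, then normalized against intraplate controls.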

[2] = target: Aldehyde dehydrogenase, mitochondrial (Homo sapiens) (UniProt P05091); assay: qHTS for Inhibitors of the Aldehyde Dehydrogenase Family (ALDH2) Validation screens (AID 2061302; active = well fitted inhibition curve with a large enough effect; title and protocol of this record describe different tests; also: potency is read from the fitted curve at half-maximal effect)
[3] = target: Retinaldehyde dehydrogenase 3 (Homo sapiens) (UniProt P47895); assay: qHTS for Inhibitors of the Aldehyde Dehydrogenase Family (ALDH1A3) Validation screen (AID 2061312); also: % is scaled to controls: 0 for no effect and ±100 for the full control effect; nearly all actives have a fitted effect of over 45% in size
[4] = target: Aldehyde dehydrogenase, mitochondrial (Homo sapiens) (UniProt P05091); assay: qHTS for Inhibitors of the Aldehyde Dehydrogenase Family (ALDH2) Confirmatory screens (AID 2061303; active = well fitted inhibition curve with a large enough effect; title and protocol of this record describe different tests; also: nearly all actives have a fitted effect of over 45% in size; also: potency is read from the fitted curve at half-maximal effect)
[5] = qHTS for Inhibitors of the Aldehyde Dehydrogenase Family (ALDH1A2, ALDH1A3, ALDH2, ALDH3A1) (AID 2061307); also: nearly all actives have a fitted effect of over 50% in size
[6] = target: Retinaldehyde dehydrogenase 3 (Homo sapiens) (UniProt P47895); assay: qHTS for Inhibitors of the Aldehyde Dehydrogenase Family (ALDH1A3) Confirmatory screens (AID 2061311); also: nearly all actives have a fitted effect of over 60% in size; also: potency is read from the fitted curve at half-maximal effect
[7] = target: Aldehyde dehydrogenase 1A1 (Homo sapiens) (UniProt P00352); assay: qHTS for Inhibitors of the Aldehyde Dehydrogenase Family (ALDH1A1) Confirmatory screens (AID 2061316); also: nearly all actives have a fitted effect of over 65% in size; also: potency is read from the fitted curve at half-maximal effect
[8] = target: Retinal dehydrogenase 2 (Homo sapiens) (UniProt O94788); assay: qHTS for Inhibitors of the Aldehyde Dehydrogenase Family (ALDH1A2) Confirmation screens (AID 2061314); also: nearly all actives have a fitted effect of over 65% in size; also: potency is read from the fitted curve at half-maximal effect
[9] = BET inhibitor-based combinations targeting novel dependencies in MECOM-rearranged (r) AML: OCI-AML3 cell line (AID 2202232); conditions: Potency: OCI-AML3 viability; also: nearly all actives have a fitted effect of over 35% in size; also: potency is read from the fitted curve at half-maximal effect
How it was run: (§1)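 Readout: CellTiter-Glo luminescence. Exposure: 48 h, 11 concentrations, 500 cells/well. Metric: AUC and within-line Z-AUC after DMSO/empty-well normalization.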

[10] = BET inhibitor-based combinations targeting novel dependencies in MECOM-rearranged (r) AML: MV-4-11 cell line (AID 2202233);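 also: plate controls were DMSO for no effect and blank wells for full effect; nearly all actives have a fitted effect of over 45% in size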
How it was run: (§2)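 Seeding density was 500 cells/well, and drug exposure lasted 48 hr under standard culture conditions. Read-out used CellTiter-Glo reagent with a 15 min room-temperature incubation before luminescence measurement; AUC and Z-AUC summarize the normalized responses.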

[11] = BET inhibitor-based combinations targeting novel dependencies in MECOM-rearranged (r) AML: HNT-34 cell line (AID 2202234);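 also: plate controls were vehicle wells for no effect and cell-free wells for full effect; nearly all actives have a fitted effect of over 35% in size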
How it was run: as §2

[12] = BET inhibitor-based combinations targeting novel dependencies in MECOM-rearranged (r) AML: UCSD-AML1 cell line (AID 2202235);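 also: series mostly up to about 46 µM; plate controls were DMSO vehicle wells for no effect and blank wells for full effect; nearly all actives have a fitted effect of over 40% in size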
How it was run: as §2

[13] = BET inhibitor-based combinations targeting novel dependencies in MECOM-rearranged (r) AML: AML-191 cell line (AID 2202236; also: nearly all actives have a fitted effect of over 35% in size; also: potency is read from the fitted curve at half-maximal effect)
How it was run: as §1

[14] = BET inhibitor-based combinations targeting novel dependencies in MECOM-rearranged (r) AML: AML-194 cell line (AID 2202237;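 also: plate controls were vehicle wells for no effect and wells without cells for full effect; nearly all actives have a fitted effect of over 40% in size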)
How it was run: as §1

[15] = target: Aldehyde dehydrogenase, mitochondrial (Homo sapiens) (UniProt P05091); assay: qHTS for Inhibitors of the Aldehyde Dehydrogenase Family (ALDH2) Primary screen (AID 2061308);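 also: plate controls were vehicle for no effect and reference inhibitor for full effect; nearly all actives have a fitted effect of over 55% in size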
[16] = target: Retinaldehyde dehydrogenase 3 (Homo sapiens) (UniProt P47895); assay: qHTS for Inhibitors of the Aldehyde Dehydrogenase Family (ALDH1A3) Primary screen (AID 2061315);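 also: plate controls were DMSO vehicle for no effect and reference inhibitor for full effect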
[17] = BET inhibitor-based combinations targeting novel dependencies in MECOM-rearranged (r) AML: SET-2 cell line (AID 2202231); conditions: SET-2 AML cells viability, CellTiter-Glo luminescence, 48 h; viability: stronger effect = lower value, series mostly up to about 46 µM;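 also: plate controls were DMSO treated cells for no effect and wells without cells for full effect; nearly all actives have a fitted effect of over 35% in size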
How it was run: as §1

Cellular tumor antigen p53 (Homo sapiens), sequence (P04637 whole entry, looked up): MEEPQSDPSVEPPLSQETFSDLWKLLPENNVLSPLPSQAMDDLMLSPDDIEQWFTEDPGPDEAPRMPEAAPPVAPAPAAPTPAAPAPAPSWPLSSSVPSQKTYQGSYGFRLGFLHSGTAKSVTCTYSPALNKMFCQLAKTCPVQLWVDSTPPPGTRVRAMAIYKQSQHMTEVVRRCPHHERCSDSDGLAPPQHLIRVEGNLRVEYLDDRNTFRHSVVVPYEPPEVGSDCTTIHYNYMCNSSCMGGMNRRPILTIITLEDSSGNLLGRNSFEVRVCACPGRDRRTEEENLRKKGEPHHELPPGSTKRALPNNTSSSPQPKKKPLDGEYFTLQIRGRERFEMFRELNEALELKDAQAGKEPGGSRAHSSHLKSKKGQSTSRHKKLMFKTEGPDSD

CCCCCCC(=O)OC1CC(C)(C)NC(C)(C)C1
inactive: Potency [1] | Potency [2] | Potency [3]

CCCCCCCCCCCCCCCCCCOC[C@H](COP(=O)([O-])OCC[N+](C)(C)C)OC
inactive: Potency [1] | Potency [2] | Potency [3]

N[C@H](C(=O)O)[C@H](O)C(=O)O
inactive: Potency [1] | Potency [2] | Potency [4] | Potency [5] | Potency [6] | Potency [7]

O=S(=O)(c1cccc2c(I)cccc12)N1CCCNCC1
inactive: Potency [1] | Potency [2] | Potency [5] | Potency [8] | Potency [10] | Potency [11] | Potency [12] | Potency [13] | Potency [14]
active: Potency [9] 20.9 µM

O=C1OC(=O)C2C3CCC(O3)C12 (stereo not given)
inactive: Potency [1] | Potency [2] | Potency [3]

CN1C2CCC1CC(OC(=O)c1c[nH]c3ccccc13)C2 (stereo not given)
inactive: Potency [1] | Potency [2] | Potency [3]

COc1ccc2cc([C@H](C)C(=O)O)ccc2c1
inactive: Potency [1] | Potency [2] | Potency [15] | Potency [3] | Potency [16] | viability [17] 116% | Potency [9] | Potency [10] | Potency [11] | Potency [12] | Potency [13] | Potency [14]

CSc1ccc2c(c1)N(CCC1CCCCN1C)c1ccccc1S2 (stereo not given)
inactive: Potency [1] | Potency [2] | Potency [3]

CCCCCCCCCCC(C)(C)C(=O)Nc1c(OC)cc(OC)cc1OC
inactive: Potency [1] | Potency [2] | Potency [3]

Brc1ccc([C@H]2CN3CCSC3=N2)cc1
inactive: Potency [1] | Potency [2] | Potency [4] | Potency [5] | Potency [6] | Potency [3] | Potency [8] | Potency [16] | Potency [7]

Cc1cc(O)c2c(c1)C(=O)c1cc(O)cc(O)c1C2=O
active: Potency [1] 26.9 µM | Potency [2] 3.16 µM | Potency [4] 712 nM | Potency [6] 11.3 µM | Potency [8] 6.34 µM | Potency [7] 2.52 µM | Potency [9] 9.34 µM | Potency [13] 16.6 µM
inactive: Potency [10] | Potency [12]

O=C1C(SCCO)=C(SCCO)C(=O)c2ccccc21
active: Potency [1] 8.49 µM | Potency [2] 2.24 µM
inactive: Potency [3]

NC1[C@H]2CN(c3nc4c(cc3F)c(=O)c(C(=O)O)cn4-c3ccc(F)cc3F)C[C@@H]12 (stereo not given in full)
inactive: Potency [1] | Potency [2] | Potency [3]

O=C1NCc2c1c1c3ccccc3[nH]c1c1[nH]c3ccccc3c21
active: Potency [1] 30.1 µM
inactive: Potency [2] | Potency [3]

Nc1ccc2c3c(cccc13)C(=O)NC2=O
inactive: Potency [2] | Potency [3]
active: Potency [1] 30.1 µM

O=C(O)c1cc(=O)c2c(Cl)cc(Cl)cc2[nH]1
inactive: Potency [1] | Potency [2] | Potency [5] | Potency [7]

Cc1cc(Cn2cnc3c2C[C@@H](C(=O)O)N(C(=O)C(c2ccccc2)c2ccccc2)C3)ccc1N
inactive: Potency [1] | Potency [2] | Potency [4] | Potency [8]

Cc1cc(C(C)(C)C)c(O)c(C)c1CC1=NCCN1
inactive: Potency [1] | Potency [2] | Potency [15] | Potency [3] | Potency [16] | Potency [9] | Potency [10] | Potency [11] | Potency [12] | Potency [13] | Potency [14]

O=Nc1c(-c2c(O)[nH]c3ccccc23)[nH]c2ccccc12
inactive: Potency [2] | Potency [3]

C[C@@H]1C(=O)NC2=Nc3cccc(Cl)c3CN21
inactive: Potency [2] | Potency [3]

CCN(CC)CC#CCOC(=O)C(O)(c1ccccc1)C1CCCCC1 (stereo not given)
inactive: Potency [2] | Potency [3]

C=C[C@@H]1CN2CC[C@@H]1C[C@H]2[C@H](O)c1ccnc2ccc(OC)cc12
inactive: Potency [2] | Potency [3]

N[C@H]1CONC1=O
inactive: Potency [2] | Potency [3]

O=C(O)/C=C/c1cnc[nH]1
inactive: Potency [2] | Potency [3]

CC(C)NCC(O)COc1cccc2ccccc12 (stereo not given)
inactive: Potency [2] | Potency [3]

COc1ccc(CN(CCN(C)C)c2ccccn2)cc1
inactive: Potency [2] | Potency [3]

CCN(CC)C(=O)c1ccc(O)c(OC)c1
inactive: Potency [2] | Potency [3]

Cc1ccc(S(=O)(=O)NC(=O)NN2CCCCCC2)cc1
inactive: Potency [2] | Potency [4] | Potency [6] | Potency [7]

N=C(N)c1ccc(OCCCCCOc2ccc(C(=N)N)cc2)cc1 (tested in a mixture with another compound)
inactive: Potency [2] | Potency [3]

OC(CCN1CCCCC1)(c1ccccc1)C1CCCCC1 (stereo not given)
inactive: Potency [2] | Potency [3]

O=C1CCC(c2ccc(-n3ccnc3)cc2)=NN1
inactive: Potency [2] | Potency [3]

CC(C)(C)OC(=O)N1CCN(c2ccc(NCc3ccc(-c4ccc(C#N)cc4)o3)cn2)CC1
inactive: Potency [16]
active: Potency [2] 0.398 µM | Potency [4] 35.7 nM | Potency [5] 6.31 µM | Potency [6] 7.08 µM | Potency [7] 2.25 µM
